Assay results as given in PubChem BioAssay (Tox21).
Records with an inconclusive call do not appear. Activity calls are given as the source filed them. Unless noted, calls follow the shape of the dose curve; as a rule, active = well fitted curve in the direction sought with a large enough effect in the repeat runs; inconclusive = weak or mixed curves; inactive = no such curve, though single readings can be large; an effect the other way counts as inactive or inconclusive.

Experiments:
[1] = qHTS RealTime-Glo MT Cell Viability Assay in HEK293 cells - 0 hour (AID 1224880); also: top concentration of the series differs between compounds; nearly all actives have a fitted effect of over 45% in size
Outline: (§1)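 Kinetic, non-lysing viability readout. Seed HEK293 (600/well) with reagent, incubate 5 h at 37 C/5% CO2, pin 23 nL compound in DMSO, incubate at 37 C, read luminescence at 0, 8, 16, 24, 32, 40 h.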

[2] = A CellTox Green Cytotoxicity Assay to monitor cytotoxicity in HEK293 cells - 32 hour (AID 1224881); also: nearly all actives have a fitted effect of over 40% in size
Outline: (§2)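 Real-time, in one plate: 600 HEK293 cells/well with dead-cell DNA dye, pinned compound after 5 h, 37 C incubation over 40 h; viable cells give no appreciable fluorescence.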

[3] = A CellTox Green Cytotoxicity Assay to monitor cytotoxicity in HepG2 cells - 0 hour (AID 1224882); also: nearly all actives have a fitted effect of over 35% in size
Outline: (§3)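 Cytotoxicity was tracked as dead-cell DNA fluorescence in HepG2 cells treated with test compounds at 37 C; each time-point value comes from one kinetic series spanning 0, 8, 16, 24, 32 and 40 h.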

[4] = A CellTox Green Cytotoxicity Assay to monitor cytotoxicity in HEK293 cells - 8 hour (AID 1224884); also: nearly all actives have a fitted effect of over 35% in size
Outline: as §2

[5] = qHTS RealTime-Glo MT Cell Viability Assay in HepG2 cells - 16 hour (AID 1224885); also: nearly all actives have a fitted effect of over 50% in size
Outline: (§4)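 HepG2 cells were seeded at 600 cells/well together with NanoLuc luciferase and a cell-permeant prosubstrate, preincubated 5 h at 37 C/5% CO2, then pin-dosed with compounds in DMSO. Nonlytic luminescence from viable cells was read at each time point.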

[6] = qHTS RealTime-Glo MT Cell Viability Assay in HEK293 cells - 24 hour (AID 1224886); also: top concentration of the series differs between compounds; nearly all actives have a fitted effect of over 50% in size
Outline: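 HEK293 cells were seeded at 600 cells/well together with NanoLuc luciferase and cell-permeant prosubstrate, preincubated 5 h at 37 C/5% CO2, then given compound in DMSO by pintool. Luminescence from viable-cell prosubstrate reduction was read repeatedly over 40 h.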

[7] = A CellTox Green Cytotoxicity Assay to monitor cytotoxicity in HEK293 cells - 16 hour (AID 1224888); also: nearly all actives have a fitted effect of over 35% in size
Outline: as §2

[8] = qHTS RealTime-Glo MT Cell Viability Assay in HepG2 cells - 0 hour (AID 1224889); also: nearly all actives have a fitted effect of over 50% in size
Outline: as §4

[9] = A CellTox Green Cytotoxicity Assay to monitor cytotoxicity in HepG2 cells - 8 hour (AID 1224890); also: nearly all actives have a fitted effect of over 45% in size
Outline: as §3

[10] = qHTS assay to identify small molecule antagonists of the estrogen receptor alpha (ER-alpha) signaling pathway using the BG1 cell line in the presence of 0.1 nM 17-beta-estradiol - cell viability counter screen (AID 1259241); also: nearly all actives have a fitted effect of over 40% in size
Outline: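 Estradiol-stimulated (0.1 nM) VM7Luc4E2 cells exposed to compounds 22 hr; viability measured by fluorescence of cleaved CellTiter-Fluor substrate after 30 min.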

[11] = qHTS assay to identify small molecule antagonists of the androgen receptor (AR) signaling pathway using the MDA cell line in the presence of 0.5 nM R1881 - cell viability counter screen (AID 1259242); also: nearly all actives have a fitted effect of over 45% in size
Outline: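 Cells seeded at 3,000/well and allowed 5 hr at 37C, 0% CO2 before compound transfer and R1881 (0.5 nM final) addition; 16 hr later, live-cell protease fluorescence indicated cytotoxicity.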

[12] = biological target: Estrogen receptor (Homo sapiens) (UniProt P03372); assay: qHTS assay to identify small molecule antagonists of the estrogen receptor alpha (ER-alpha) signaling pathway using the BG1 cell line in the presence of 0.1 nM 17-beta-estradiol (AID 1259244); also: nearly all actives have a fitted effect of over 50% in size
Chain of Estrogen receptor (Homo sapiens) (P03372 whole entry, looked up): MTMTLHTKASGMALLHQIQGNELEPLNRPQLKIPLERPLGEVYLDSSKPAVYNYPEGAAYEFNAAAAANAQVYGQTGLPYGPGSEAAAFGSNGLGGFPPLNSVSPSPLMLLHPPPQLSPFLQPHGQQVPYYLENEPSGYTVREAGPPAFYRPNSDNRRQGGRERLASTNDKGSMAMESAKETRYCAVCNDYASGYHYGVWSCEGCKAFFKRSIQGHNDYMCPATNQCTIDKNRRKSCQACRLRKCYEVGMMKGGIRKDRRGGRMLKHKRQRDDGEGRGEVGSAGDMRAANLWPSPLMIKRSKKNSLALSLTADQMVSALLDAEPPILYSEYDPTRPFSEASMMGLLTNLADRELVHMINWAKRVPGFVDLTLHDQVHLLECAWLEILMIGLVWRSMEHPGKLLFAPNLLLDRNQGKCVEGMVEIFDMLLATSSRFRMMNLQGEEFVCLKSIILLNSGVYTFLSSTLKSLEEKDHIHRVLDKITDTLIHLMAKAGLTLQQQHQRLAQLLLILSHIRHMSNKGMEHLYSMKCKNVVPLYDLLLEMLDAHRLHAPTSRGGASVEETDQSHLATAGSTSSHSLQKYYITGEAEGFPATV
Outline: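 Luciferase signal from VM7Luc4E2 ERE-reporter cells, co-dosed with test compound and 0.1 nM final 17beta-estradiol for 22 h, read with ONE-Glo.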

[13] = qHTS assay to identify small molecule phospholipidosis (PLD) inducers (AID 1259344; active = well fitted curve in the direction sought with a large enough effect; an effect the other way counts as inactive or inconclusive)
Outline: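 Image-based: LipidTOX Red pit count/intensity per well and per cell; HepG2, 24 h compound at 37 C, PFA fixation, Hoechst counterstain.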

[14] = qHTS assay to identify small molecule HDAC inhibitors (AID 1259364); also: potency is read from the fitted curve at half-maximal effect;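 also: wild-type HCT-116 cells with endogenous class I/II HDAC activity; nearly all actives have a fitted effect of over 45% in size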; as to activity change, negative = inhibition: top concentration of the series differs between compounds
Outline: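 HCT-116 wt cells, 1,500/well, overnight attach. Compounds (DMSO) 2 h, 37 °C. HDAC-Glo I/II, 30 min RT. Luminescence.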

[15] = qHTS assay to identify small molecule HDAC inhibitors - cell viability counter screen (AID 1259365)
Outline: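 After overnight seeding at 1,500 cells per well, wild-type HCT-116 cultures took up compounds in DMSO for 2hr at 37 C. Viable cell content came from luminescence with CellTiter-Glo.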

[16] = qHTS assay to identify small molecule agonists of the sonic hedgehog signaling (Shh) pathway - cell viability counter screen (AID 1259366); also: nearly all actives have a fitted effect of over 50% in size; also: potency is read from the fitted curve at half-maximal effect
Outline: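 Same-well cytotoxicity read. Gli1-Luc reporter 3T3 cells; compounds 24hr, 37C/5% CO2; CellTiter-Fluor fluorescence.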

[17] = A CellTox Green Cytotoxicity Assay to monitor cytotoxicity in HepG2 cells - 32 hour (AID 1224883); also: nearly all actives have a fitted effect of over 50% in size
Outline: as §3

[18] = qHTS RealTime-Glo MT Cell Viability Assay in HEK293 cells - 8 hour (AID 1224887)
Outline: as §1

[19] = biological target: Androgen receptor (Homo sapiens) (UniProt P10275); assay: qHTS assay to identify small molecule antagonists of the androgen receptor (AR) signaling pathway using the MDA cell line in the presence of 0.5 nM R1881 (AID 1259243); also: nearly all actives have a fitted effect of over 50% in size
Chain of Androgen receptor (Homo sapiens) (P10275 whole entry, looked up): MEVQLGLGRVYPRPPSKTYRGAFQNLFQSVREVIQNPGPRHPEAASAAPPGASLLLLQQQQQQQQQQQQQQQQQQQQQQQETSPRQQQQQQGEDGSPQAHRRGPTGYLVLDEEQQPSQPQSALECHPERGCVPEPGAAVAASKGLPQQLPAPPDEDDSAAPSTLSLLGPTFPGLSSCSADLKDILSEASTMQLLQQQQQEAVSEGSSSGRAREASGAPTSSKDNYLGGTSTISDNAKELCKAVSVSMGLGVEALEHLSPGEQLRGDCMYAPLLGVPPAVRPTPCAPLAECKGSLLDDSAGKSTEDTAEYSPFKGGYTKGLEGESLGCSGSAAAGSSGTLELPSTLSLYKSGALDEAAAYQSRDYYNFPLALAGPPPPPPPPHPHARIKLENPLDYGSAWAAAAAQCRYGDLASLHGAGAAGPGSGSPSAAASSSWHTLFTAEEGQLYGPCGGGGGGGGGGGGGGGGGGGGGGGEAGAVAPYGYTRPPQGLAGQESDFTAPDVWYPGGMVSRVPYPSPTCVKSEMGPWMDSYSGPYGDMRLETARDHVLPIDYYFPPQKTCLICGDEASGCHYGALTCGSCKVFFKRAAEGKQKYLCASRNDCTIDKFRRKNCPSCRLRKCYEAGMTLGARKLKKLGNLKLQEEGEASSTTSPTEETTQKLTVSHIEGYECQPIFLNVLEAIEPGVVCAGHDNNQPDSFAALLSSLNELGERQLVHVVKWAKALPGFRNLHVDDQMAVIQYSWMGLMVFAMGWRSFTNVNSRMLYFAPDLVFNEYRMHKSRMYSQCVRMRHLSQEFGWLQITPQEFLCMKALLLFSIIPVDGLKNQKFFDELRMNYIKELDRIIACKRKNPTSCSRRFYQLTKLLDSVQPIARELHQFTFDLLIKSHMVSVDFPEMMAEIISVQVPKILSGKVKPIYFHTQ
Outline: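 Luminescence from an AR/GR-responsive MMTV-luciferase construct in MDA-kb2 breast carcinoma cells, read 30 min after ONE-Glo, following 16 hr co-treatment with compounds and 0.5 nM R1881.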

[20] = qHTS assay to identify small molecule antagonists of the sonic hedgehog signaling (Shh) pathway - cell viability counter screen (AID 1259367); also: nearly all actives have a fitted effect of over 55% in size; also: potency is read from the fitted curve at half-maximal effect
Outline: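 Tox21 library chemicals were tested on a Gli1-Luc NIH/3T3 clone (2,000 cells/well) stimulated by conditioned medium; viability was quantified as fluorescence from CellTiter-Fluor reagent added at 23 hr.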
% is scaled to controls: 0 for no effect and ±100 for the full control effect.

O=c1[nH]oc2c1CCNC2
inactive: outcome [1] | Potency [2] | outcome [3] | Potency [4] | Potency [5] | Potency [6] | Potency [7] | outcome [8] | Potency [9] | outcome [10] | Potency [11] | Potency [12] | Potency [13] | Potency [14] | outcome [15] | Potency [16]

COc1cccc([C@@]2(O)CCCC[C@@H]2CN(C)C)c1
inactive: outcome [1] | Potency [2] | Potency [17] | Potency [4] | Potency [5] | Potency [6] | Potency [18] | Potency [7] | outcome [8] | Potency [9] | outcome [10] | Potency [11] | Potency [19] | Potency [12] | Potency [13] | Potency [14] | Potency [16]

CC[C@@H](CO)NC(=O)[C@@H]1C=C2c3cccc4[nH]cc(c34)C[C@H]2N(C)C1
inactive: outcome [1] | Potency [2] | Potency [17] | Potency [4] | Potency [5] | Potency [6] | Potency [18] | Potency [7] | outcome [8] | Potency [9] | outcome [10] | Potency [11] | Potency [19] | Potency [12] | Potency [13] | Potency [14] | outcome [15] | Potency [16]

S=C=S
inactive: outcome [1] | Potency [2] | Potency [17] | Potency [4] | Potency [5] | Potency [6] | Potency [18] | Potency [7] | outcome [8] | Potency [9] | outcome [10] | Potency [11] | Potency [12] | Potency [13] | Potency [14] | outcome [15] | Potency [16]

N#CN=C1SCCN1Cc1ccc(Cl)nc1
inactive: Potency [2] | outcome [3] | Potency [17] | Potency [4] | Potency [5] | Potency [6] | Potency [18] | Potency [7] | outcome [8] | Potency [9] | outcome [10] | Potency [11] | Potency [12] | Potency [14] | outcome [15] | Potency [16]

CC(=NC#N)N(C)Cc1ccc(Cl)nc1
inactive: outcome [1] | Potency [2] | Potency [17] | Potency [4] | Potency [5] | Potency [18] | Potency [7] | outcome [8] | Potency [9] | outcome [10] | Potency [11] | Potency [14] | outcome [15] | Potency [16] | Potency [20]

NNCc1ccccc1
inactive: outcome [1] | Potency [2] | Potency [17] | Potency [4] | Potency [5] | Potency [18] | Potency [7] | outcome [8] | Potency [9] | outcome [10] | Potency [11] | outcome [15] | Potency [16] | Potency [20]
active: Potency [14] 11.1 µM

CCC(C(N)=O)N1CCCC1=O (stereo unspecified)
inactive: outcome [1] | Potency [2] | Potency [17] | Potency [4] | Potency [5] | Potency [18] | Potency [7] | outcome [8] | Potency [9] | outcome [10] | Potency [11] | Potency [12] | Potency [13] | Potency [14] | outcome [15] | Potency [16] | Potency [20]

CCOC(=O)NC(C)(C)Cc1ccc(Cl)cc1
inactive: outcome [1] | Potency [17] | Potency [4] | Potency [5] | Potency [6] | outcome [8] | Potency [9] | outcome [10] | Potency [11] | Potency [12] | PLD induction [13] 18.3% [at 1.53 µM] | Potency [14] | outcome [15] | Potency [16]

CCC(=O)OC1(c2ccccc2)CCN(C)CC1
inactive: outcome [1] | Potency [2] | Potency [17] | Potency [5] | Potency [18] | Potency [7] | outcome [8] | Potency [9] | outcome [10] | Potency [11] | Potency [13] | Potency [14] | outcome [15] | Potency [16] | Potency [20]

CCN(CCO)CCO
inactive: outcome [1] | Potency [2] | Potency [17] | Potency [4] | Potency [18] | Potency [7] | outcome [8] | Potency [9] | outcome [10] | Potency [11] | Potency [14] | outcome [15] | Potency [16]

Cn1c(N)nc2c3cccnc3ccc21
active: Potency [16] 26 µM | Potency [20] 26 µM
inactive: outcome [1] | outcome [3] | Potency [17] | Potency [4] | Potency [6] | Potency [18] | Potency [7] | outcome [8] | Potency [9] | Potency [11] | Potency [14] | outcome [15]

CC(Cc1ccccc1)NCCCCl (stereo unspecified)
inactive: Potency [2] | outcome [3] | Potency [17] | Potency [4] | Potency [5] | Potency [6] | Potency [18] | Potency [7] | outcome [8] | Potency [9] | outcome [10] | Potency [11] | Potency [19] | Potency [14] | outcome [15] | Potency [16] | Potency [20]

CCCC[N+](=O)[O-]
inactive: outcome [1] | outcome [3] | Potency [17] | Potency [4] | Potency [5] | Potency [6] | Potency [18] | Potency [7] | outcome [8] | Potency [9] | outcome [10] | Potency [11] | Potency [12] | Potency [14] | outcome [15] | Potency [16] | Potency [20]

CC(=O)CN(CC(C)=O)N=O
inactive: outcome [1] | Potency [2] | Potency [17] | Potency [5] | Potency [6] | Potency [18] | Potency [7] | outcome [8] | Potency [9] | outcome [10] | Potency [11] | Potency [12] | Potency [14] | outcome [15] | Potency [16] | Potency [20]

CC(=O)OCC1=C(C(=O)O)N2C(=O)[C@@H](N)[C@H]2SC1
inactive: activity change, negative = cytotoxicity [1] -1.9% [at 15.8 µM] | cytotoxicity increase [2] -3.48% [at 15.8 µM] | cytotoxicity increase [17] 0.0293% [at 15.8 µM] | activity change, negative = cytotoxic [5] 0.0339% [at 15.8 µM] | activity change, negative = cytotoxicity [6] 11.4% [at 15.8 µM] | activity change, negative = cytotoxicity [18] -14.1% [at 15.8 µM] | activity change, negative = cytotoxicity [8] -5.45% [at 15.8 µM] | cytotoxicity increase [9] 1.96% [at 15.8 µM] | activity change, negative = cytotoxicity [10] 4.49% [at 19 µM] | viability change, negative = cytotoxic [11] 4.78% [at 19 µM] | Potency [13] | activity change, negative = inhibition [14] -0.068% [at 19 µM] | activity change, negative = cytotoxicity [15] 0.172% [at 19 µM] | viability change, negative = cytotoxic [16] 1.92% [at 19 µM] | viability change, negative = cytotoxic [20] 0.909% [at 19 µM]

Brc1c(Br)c(Br)c(Br)c(Br)c1Br
inactive: activity change, negative = cytotoxicity [1] 0% [at 6.97 µM] | cytotoxicity increase [2] 4.45% [at 6.97 µM] | cytotoxicity increase [17] 0.204% [at 6.97 µM] | activity change, negative = cytotoxic [5] -8.35% [at 6.97 µM] | activity change [7] 4.52% [at 6.97 µM, stronger effect = higher value] | activity change, negative = cytotoxicity [8] 0.505% [at 6.97 µM] | cytotoxicity increase [9] -4.76% [at 6.97 µM] | activity change, negative = cytotoxicity [10] -4.2% [at 8.39 µM] | viability change, negative = cytotoxic [11] 7.8% [at 8.39 µM] | activity change, negative = inhibition [12] 3.5% [at 8.39 µM] | activity change, negative = inhibition [14] 4.51% [at 8.39 µM] | activity change, negative = cytotoxicity [15] 1.6% [at 8.39 µM] | viability change, negative = cytotoxic [16] 2.28% [at 8.39 µM] | viability change, negative = cytotoxic [20] 1.61% [at 8.39 µM]
